Results from paper PMC5869772, “Quantitative profiling of BATF family proteins/JUNB/IRF hetero-trimers using Spec-seq”.

target: T1, BATF2 (bZIP);JUNB (human;human, UniProt Q8N1L9;P17275 1-142;148-347, |); assay: Spec-seq (EMSA and sequencing of bound and unbound bands); 100 nM BATFx-JUNB, 1 uM dsDNA library, 50 mM K acetate, 20 mM Tris-acetate, 10 mM Mg acetate, 100 ug/ml BSA, pH 7.9, 10% glycerol, 30 min on ice; native 9% PAGE at 4 C; low values mean tight binding; settings: protein: recombinant;recombinant; tags: N-terminal mCherry-TEV, cleaved off;C-terminal 6His; copies: 1;1; dsDNA, one strand shown
T1 sequence 1: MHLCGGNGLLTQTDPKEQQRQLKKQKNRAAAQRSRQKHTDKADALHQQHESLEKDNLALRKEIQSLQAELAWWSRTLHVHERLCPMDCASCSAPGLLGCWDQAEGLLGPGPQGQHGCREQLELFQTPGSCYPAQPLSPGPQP
T1 sequence 2: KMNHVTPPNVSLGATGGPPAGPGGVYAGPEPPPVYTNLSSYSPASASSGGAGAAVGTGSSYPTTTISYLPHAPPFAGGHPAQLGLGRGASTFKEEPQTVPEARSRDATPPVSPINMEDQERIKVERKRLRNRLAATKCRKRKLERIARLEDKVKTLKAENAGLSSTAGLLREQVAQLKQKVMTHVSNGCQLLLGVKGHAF
Summary of the method: (§1)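 The protein, at 100 nM, was incubated with 1 μM double-stranded degenerate DNA library for 30 min on ice in NEB Cutsmart buffer with 10% glycerol, then resolved by native 9% PAGE at 4 °C. Excised bound and unbound bands were PCR-barcoded and Illumina-sequenced, and each sequence's relative binding energy in kT is −ln of its bound/unbound read-count ratio.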

First: GATAGTCTCATTTTCACCCCGTGAAATGAGTGATTTGTTCCATTACAGTATCTGT
Second: GATAGTCTCATTTTCACCCCGTGAAATGACGTAATTGTTCCATTACAGTATCTGT
The binding signal of the first is higher: 0.704 kT for the first, -0.891 kT for the second.

target: T2, BATF3;JUNB (human;human, UniProt Q9NR55;P17275 1-127;148-347, |); assay: as above; settings: protein: recombinant;recombinant; tags: N-terminal mCherry-TEV, cleaved off;C-terminal 6His; copies: 1;1; dsDNA, one strand shown
T2 sequence 1: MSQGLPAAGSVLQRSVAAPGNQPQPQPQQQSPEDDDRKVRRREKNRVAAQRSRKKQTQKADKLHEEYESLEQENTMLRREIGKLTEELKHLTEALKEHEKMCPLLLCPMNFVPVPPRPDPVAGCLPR
T2 sequence 2: T1 sequence 2
Summary of the method: as §1

First: GATAGTCTCATTTTCACCCCGTGAAACTCAGTCATTGTTCCATTACAGTATCTGT
Second: GATAGTCTCATTTTCACCCCGTGAAATAACTCATTTGTTCCATTACAGTATCTGT
The binding signal of the first is lower: 0.0164 kT for the first, 0.332 kT for the second.

First: GATAGTCTCATTTTCACCCCGTGAAATTACGTCATTGTTCCATTACAGTATCTGT
Second: GATAGTCTCATTTTCACCCCGTGAAATGACTCGTTTGTTCCATTACAGTATCTGT
The binding signal of the first is lower: -1.82 kT for the first, 0.243 kT for the second.

First: GATAGTCTCATTTTCACCCCGTGAAATGACGTCCTTGTTCCATTACAGTATCTGT
Second: GATAGTCTCATTTTCACCCCGTGAAATGACCCATTTGTTCCATTACAGTATCTGT
The binding signal of the first is lower: -0.0593 kT for the first, 0.67 kT for the second.

Compared with “GATAGTCTCATTTTCACCCCGTGAAATGCCGTCATTGTTCCATTACAGTATCTGT”, “GATAGTCTCATTTTCACCCCGTGAAATGACTAAATTGTTCCATTACAGTATCTGT” is higher in binding signal: -0.649 kT for the first, 0.0877 kT for the second.

Compared with “GATAGTCTCATTTTCACCCCGTGAAATGACTCACTTGTTCCATTACAGTATCTGT”, “GATAGTCTCATTTTCACCCCGTGAAATGACGCAATTGTTCCATTACAGTATCTGT” is lower in binding signal: -0.943 kT for the first, -1.27 kT for the second.

Compared with “GATAGTCTCATTTTCACCCCGTGAAATTGCGTCATTGTTCCATTACAGTATCTGT”, “GATAGTCTCATTTTCACCCCGTGAAACTGCGTCATTGTTCCATTACAGTATCTGT” is higher in binding signal: -1.72 kT for the first, -0.774 kT for the second.

First: GATAGTCTCATTTTCACCCCGTGAAATGAGTGAATTGTTCCATTACAGTATCTGT
Second: GATAGTCTCATTTTCACCCCGTGAAATGACTCTCTTGTTCCATTACAGTATCTGT
The binding signal of the first is lower: 0.58 kT for the first, 0.694 kT for the second.

Going from “GATAGTCTCATTTTCACCCCGTGAAAGCGAGTCATTGTTCCATTACAGTATCTGT” to “GATAGTCTCATTTTCACCCCGTGAAAGTGTGTCATTGTTCCATTACAGTATCTGT”, the binding signal falls from -0.148 kT to -0.359 kT.

First: GATAGTCTCATTTTCACCCCGTGAAATGAGTAATTTGTTCCATTACAGTATCTGT
Second: GATAGTCTCATTTTCACCCCGTGAAATTAAGTCATTGTTCCATTACAGTATCTGT
The binding signal of the first is higher: -0.208 kT for the first, -0.719 kT for the second.

Compared with “GATAGTCTCATTTTCACCCCGTGAAATGAGCCATTTGTTCCATTACAGTATCTGT”, “GATAGTCTCATTTTCACCCCGTGAAATGACTGAATTGTTCCATTACAGTATCTGT” is lower in binding signal: 0.914 kT for the first, 0.179 kT for the second.

Compared with “GATAGTCTCATTTTCACCCCGTGAAATGAGTTACTTGTTCCATTACAGTATCTGT”, “GATAGTCTCATTTTCACCCCGTGAAATGAGTCAGTTGTTCCATTACAGTATCTGT” is lower in binding signal: 0.809 kT for the first, -0.715 kT for the second.

Compared with “GATAGTCTCATTTTCACCCCGTGAAATGACGCCATTGTTCCATTACAGTATCTGT”, “GATAGTCTCATTTTCACCCCGTGAAATGAGACAATTGTTCCATTACAGTATCTGT” is higher in binding signal: -0.802 kT for the first, 0.853 kT for the second.

Going from “GATAGTCTCATTTTCACCCCGTGAAATGACGTCGTTGTTCCATTACAGTATCTGT” to “GATAGTCTCATTTTCACCCCGTGAAATGACTAAGTTGTTCCATTACAGTATCTGT”, the binding signal rises from -0.759 kT to -0.104 kT.

First: GATAGTCTCATTTTCACCCCGTGAAAAGAGTCATTTGTTCCATTACAGTATCTGT
Second: GATAGTCTCATTTTCACCCCGTGAAATGATTCATTTGTTCCATTACAGTATCTGT
The binding signal of the first is higher: 0.137 kT for the first, -0.839 kT for the second.

Compared with “GATAGTCTCATTTTCACCCCGTGAAATGACTTAATTGTTCCATTACAGTATCTGT”, “GATAGTCTCATTTTCACCCCGTGAAATGACTCAGTTGTTCCATTACAGTATCTGT” is lower in binding signal: -0.344 kT for the first, -0.697 kT for the second.

First: GATAGTCTCATTTTCACCCCGTGAAAGTGCGTCATTGTTCCATTACAGTATCTGT
Second: GATAGTCTCATTTTCACCCCGTGAAATGAGTGATTTGTTCCATTACAGTATCTGT
The binding signal of the first is lower: -0.851 kT for the first, 0.444 kT for the second.

“GATAGTCTCATTTTCACCCCGTGAAATGACGTAATTGTTCCATTACAGTATCTGT” was tested, and the binding signal was -1.44 kT.
